Assay results reported in PMC7862700, “An all-to-all approach to the identification of sequence-specific readers for epigenetic DNA modifications on cytosine”.

Experiments:
Assay in all cases: DAPPL (digital affinity profiling via proximity ligation, sequencing); 10 mM Tris-HCl pH 7.5, 50 mM NaCl, 1 mM DTT, 4% glycerol, room temperature, 30 min; GST-TFs on glutathione beads, 16-mer random dsDNA library, 0.1% formaldehyde crosslink after washing; high values mean tight binding
Details in all cases: protein: recombinant; tags: N-terminal GST; dsDNA, one strand shown
FEV = biological target: T1, FEV (Homo sapiens, UniProt Q99581 1-238)
T1 sequence: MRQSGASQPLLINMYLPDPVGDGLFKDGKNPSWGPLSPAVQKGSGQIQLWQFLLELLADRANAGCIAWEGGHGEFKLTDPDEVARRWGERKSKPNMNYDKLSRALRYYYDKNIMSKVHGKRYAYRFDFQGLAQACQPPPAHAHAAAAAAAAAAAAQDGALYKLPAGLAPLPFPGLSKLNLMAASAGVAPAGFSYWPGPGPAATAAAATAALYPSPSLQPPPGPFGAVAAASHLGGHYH
In short: (§1)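 Beads coated with glutathione captured GST-fused human transcription factors that had been expressed in yeast, and the factors were then given DNA barcodes and pooled with a tag-only sample. The pools were incubated with 200 nmole of a random double-stranded 16-mer DNA library in Tris/NaCl/DTT/glycerol buffer for 30 min at room temperature, washed, crosslinked with 0.1% formaldehyde and proximity-ligated with BsaI/T4 ligase at 37 °C for 1 h. PCR amplification and Illumina NextSeq500 sequencing came last. Binding signal is each hexamer's read frequency for a factor divided by its frequency for the tag-only sample.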

ETV5 = ETV5 (Homo sapiens, UniProt P41161 1-510)
In short: as §1

SPIC = biological target: T2, SPIC (Homo sapiens, UniProt Q8N5J4 1-248)
T2 sequence: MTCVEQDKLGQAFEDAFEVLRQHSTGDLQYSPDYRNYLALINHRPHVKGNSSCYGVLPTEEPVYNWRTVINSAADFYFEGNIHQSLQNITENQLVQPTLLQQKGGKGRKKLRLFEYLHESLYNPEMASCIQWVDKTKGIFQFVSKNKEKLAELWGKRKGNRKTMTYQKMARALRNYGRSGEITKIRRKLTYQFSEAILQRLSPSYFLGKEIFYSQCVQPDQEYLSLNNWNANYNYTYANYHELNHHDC
In short: as §1

ELF4 = ELF4 (Homo sapiens, UniProt Q99607 1-663)
In short: as §1

ELK4 = biological target: T3, ELK4 (Homo sapiens, UniProt P28324-2 1-405)
T3 sequence: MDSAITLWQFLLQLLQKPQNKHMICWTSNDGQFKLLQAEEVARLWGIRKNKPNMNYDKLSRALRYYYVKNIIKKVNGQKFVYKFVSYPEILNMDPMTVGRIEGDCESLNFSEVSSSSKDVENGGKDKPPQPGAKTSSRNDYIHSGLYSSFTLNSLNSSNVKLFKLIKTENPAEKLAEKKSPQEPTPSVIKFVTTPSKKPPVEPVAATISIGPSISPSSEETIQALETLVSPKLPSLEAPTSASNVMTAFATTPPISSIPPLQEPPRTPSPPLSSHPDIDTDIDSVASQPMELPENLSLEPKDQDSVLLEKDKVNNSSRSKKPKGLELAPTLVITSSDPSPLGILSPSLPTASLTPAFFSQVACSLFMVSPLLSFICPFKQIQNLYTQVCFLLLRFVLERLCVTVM
In short: as §1

ETV2 = biological target: T4, ETV2 (Homo sapiens, UniProt O00321 1-342)
T4 sequence: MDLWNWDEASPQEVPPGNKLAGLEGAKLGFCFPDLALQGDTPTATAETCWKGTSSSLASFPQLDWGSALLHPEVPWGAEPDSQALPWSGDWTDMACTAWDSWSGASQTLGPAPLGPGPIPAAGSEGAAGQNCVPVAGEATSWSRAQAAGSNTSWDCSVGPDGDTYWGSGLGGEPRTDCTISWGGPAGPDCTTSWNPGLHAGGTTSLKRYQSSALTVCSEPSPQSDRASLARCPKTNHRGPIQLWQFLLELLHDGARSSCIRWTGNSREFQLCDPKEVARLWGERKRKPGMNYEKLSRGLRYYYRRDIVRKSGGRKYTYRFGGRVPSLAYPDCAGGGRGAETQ
In short: as §1

ELF3 = biological target: T5, ELF3 (Homo sapiens, UniProt P78545 1-371)
T5 sequence: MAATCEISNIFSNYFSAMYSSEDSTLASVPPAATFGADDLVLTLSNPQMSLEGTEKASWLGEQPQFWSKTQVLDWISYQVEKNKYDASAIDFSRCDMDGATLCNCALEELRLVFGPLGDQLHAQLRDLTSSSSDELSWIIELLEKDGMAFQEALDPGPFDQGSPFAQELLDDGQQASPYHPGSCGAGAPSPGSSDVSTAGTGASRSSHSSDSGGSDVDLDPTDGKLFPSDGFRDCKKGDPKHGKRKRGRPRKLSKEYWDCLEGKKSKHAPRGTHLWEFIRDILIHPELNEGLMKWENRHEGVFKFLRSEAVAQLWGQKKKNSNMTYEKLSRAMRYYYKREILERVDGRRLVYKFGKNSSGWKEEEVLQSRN
In short: as §1

CRX = CRX (Homo sapiens, UniProt O43186 1-299)
In short: as §1

ETV1 = ETV1 (Homo sapiens, UniProt P50549 1-477)
In short: as §1

ERF = biological target: T6, ERF (Homo sapiens, UniProt P50548 1-548)
T6 sequence: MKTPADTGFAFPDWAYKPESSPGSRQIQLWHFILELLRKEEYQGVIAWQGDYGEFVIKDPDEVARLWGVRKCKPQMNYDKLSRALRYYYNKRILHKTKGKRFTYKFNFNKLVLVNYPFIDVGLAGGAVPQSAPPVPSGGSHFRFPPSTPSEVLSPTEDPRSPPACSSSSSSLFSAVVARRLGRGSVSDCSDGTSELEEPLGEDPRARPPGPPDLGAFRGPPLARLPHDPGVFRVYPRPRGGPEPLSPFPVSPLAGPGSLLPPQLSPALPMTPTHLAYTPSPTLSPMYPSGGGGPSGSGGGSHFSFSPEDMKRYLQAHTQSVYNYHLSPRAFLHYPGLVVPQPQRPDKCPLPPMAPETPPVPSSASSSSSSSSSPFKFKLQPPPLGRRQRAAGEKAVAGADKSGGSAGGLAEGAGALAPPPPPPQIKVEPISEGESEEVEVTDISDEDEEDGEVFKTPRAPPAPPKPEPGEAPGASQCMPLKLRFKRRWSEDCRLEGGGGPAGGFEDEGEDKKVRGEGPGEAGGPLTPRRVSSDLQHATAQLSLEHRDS
In short: as §1

ETV3L = biological target: T7, ETV3L (Homo sapiens, UniProt Q6ZN32 1-361)
T7 sequence: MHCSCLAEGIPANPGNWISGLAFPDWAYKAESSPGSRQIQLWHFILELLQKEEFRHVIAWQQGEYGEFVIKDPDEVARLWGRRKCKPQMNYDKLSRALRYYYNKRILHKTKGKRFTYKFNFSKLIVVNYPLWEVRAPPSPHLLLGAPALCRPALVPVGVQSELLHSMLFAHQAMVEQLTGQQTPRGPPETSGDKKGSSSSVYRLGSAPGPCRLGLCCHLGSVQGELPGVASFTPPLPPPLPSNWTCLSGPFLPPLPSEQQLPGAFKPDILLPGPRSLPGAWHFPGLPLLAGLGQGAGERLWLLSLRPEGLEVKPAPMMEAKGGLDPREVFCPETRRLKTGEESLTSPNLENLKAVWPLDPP
In short: as §1

ETS2 = biological target: T8, ETS2 (Homo sapiens, UniProt P15036 1-469)
T8 sequence: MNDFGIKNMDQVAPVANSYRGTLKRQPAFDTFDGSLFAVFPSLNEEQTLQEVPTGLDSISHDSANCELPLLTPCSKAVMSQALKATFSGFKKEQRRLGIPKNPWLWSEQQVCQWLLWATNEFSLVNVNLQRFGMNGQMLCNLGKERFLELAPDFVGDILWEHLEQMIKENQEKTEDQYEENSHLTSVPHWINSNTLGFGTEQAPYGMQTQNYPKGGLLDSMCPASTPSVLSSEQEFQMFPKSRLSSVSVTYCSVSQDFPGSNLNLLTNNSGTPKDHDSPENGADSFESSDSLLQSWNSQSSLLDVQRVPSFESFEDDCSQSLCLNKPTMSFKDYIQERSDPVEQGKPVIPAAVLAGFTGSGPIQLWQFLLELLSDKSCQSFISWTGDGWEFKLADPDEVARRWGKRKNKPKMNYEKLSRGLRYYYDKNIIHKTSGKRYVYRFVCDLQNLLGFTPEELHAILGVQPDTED
In short: as §1

SPDEF = biological target: T9, SPDEF (Homo sapiens, UniProt O95238 1-335)
T9 sequence: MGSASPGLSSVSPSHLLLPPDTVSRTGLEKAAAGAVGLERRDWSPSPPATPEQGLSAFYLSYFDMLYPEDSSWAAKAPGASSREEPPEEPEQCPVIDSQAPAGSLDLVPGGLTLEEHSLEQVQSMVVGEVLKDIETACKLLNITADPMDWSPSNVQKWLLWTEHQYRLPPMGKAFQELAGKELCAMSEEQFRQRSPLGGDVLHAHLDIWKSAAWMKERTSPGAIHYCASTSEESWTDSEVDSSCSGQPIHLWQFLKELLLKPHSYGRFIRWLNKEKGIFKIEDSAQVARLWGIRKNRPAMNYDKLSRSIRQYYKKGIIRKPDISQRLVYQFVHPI
In short: as §1

ETV7 = biological target: T10, ETV7 (Homo sapiens, UniProt Q9Y603 1-341)
T10 sequence: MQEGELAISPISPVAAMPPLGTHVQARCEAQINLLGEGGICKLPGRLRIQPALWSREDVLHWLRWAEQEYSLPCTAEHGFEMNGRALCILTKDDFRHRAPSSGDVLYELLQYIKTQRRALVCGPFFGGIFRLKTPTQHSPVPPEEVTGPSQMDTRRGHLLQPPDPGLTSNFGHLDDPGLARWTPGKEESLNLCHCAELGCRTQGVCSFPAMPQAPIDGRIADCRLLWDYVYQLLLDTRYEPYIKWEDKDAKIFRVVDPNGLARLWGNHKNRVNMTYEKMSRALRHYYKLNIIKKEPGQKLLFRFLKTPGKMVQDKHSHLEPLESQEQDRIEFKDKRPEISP
In short: as §1

ELF5 = biological target: T11, ELF5 (Homo sapiens, UniProt Q9UKW6-2 1-255)
T11 sequence: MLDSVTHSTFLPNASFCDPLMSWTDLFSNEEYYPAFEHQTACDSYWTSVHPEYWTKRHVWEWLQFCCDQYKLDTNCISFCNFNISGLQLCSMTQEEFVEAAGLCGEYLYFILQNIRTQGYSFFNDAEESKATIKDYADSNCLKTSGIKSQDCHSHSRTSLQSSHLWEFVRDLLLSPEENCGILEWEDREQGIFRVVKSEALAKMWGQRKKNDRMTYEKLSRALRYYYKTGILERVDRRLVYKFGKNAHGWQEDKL
In short: as §1

ETV3 = biological target: T12, ETV3 (Homo sapiens, UniProt P41162-2 1-143)
T12 sequence: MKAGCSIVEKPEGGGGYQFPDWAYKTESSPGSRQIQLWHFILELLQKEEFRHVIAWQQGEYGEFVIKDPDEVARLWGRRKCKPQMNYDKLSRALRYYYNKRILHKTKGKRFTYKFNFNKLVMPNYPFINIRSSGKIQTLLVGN
In short: as §1

ETV6 = ETV6 (Homo sapiens, UniProt P41212 1-452)
In short: as §1

ETV1, sequence (P50549 whole entry): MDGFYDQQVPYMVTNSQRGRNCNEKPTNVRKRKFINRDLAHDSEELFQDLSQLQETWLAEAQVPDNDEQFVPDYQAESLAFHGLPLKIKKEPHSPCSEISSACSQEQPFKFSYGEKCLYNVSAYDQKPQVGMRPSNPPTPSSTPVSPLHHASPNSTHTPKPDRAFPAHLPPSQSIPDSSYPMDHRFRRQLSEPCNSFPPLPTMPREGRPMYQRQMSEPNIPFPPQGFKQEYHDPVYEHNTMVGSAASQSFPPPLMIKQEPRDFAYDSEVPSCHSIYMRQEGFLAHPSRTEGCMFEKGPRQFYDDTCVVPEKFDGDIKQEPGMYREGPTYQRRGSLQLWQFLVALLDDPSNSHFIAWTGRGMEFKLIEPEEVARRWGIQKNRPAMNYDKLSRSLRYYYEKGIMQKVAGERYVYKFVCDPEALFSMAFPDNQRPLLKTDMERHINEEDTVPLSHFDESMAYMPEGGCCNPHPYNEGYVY
ETV5, sequence (P41161 whole entry): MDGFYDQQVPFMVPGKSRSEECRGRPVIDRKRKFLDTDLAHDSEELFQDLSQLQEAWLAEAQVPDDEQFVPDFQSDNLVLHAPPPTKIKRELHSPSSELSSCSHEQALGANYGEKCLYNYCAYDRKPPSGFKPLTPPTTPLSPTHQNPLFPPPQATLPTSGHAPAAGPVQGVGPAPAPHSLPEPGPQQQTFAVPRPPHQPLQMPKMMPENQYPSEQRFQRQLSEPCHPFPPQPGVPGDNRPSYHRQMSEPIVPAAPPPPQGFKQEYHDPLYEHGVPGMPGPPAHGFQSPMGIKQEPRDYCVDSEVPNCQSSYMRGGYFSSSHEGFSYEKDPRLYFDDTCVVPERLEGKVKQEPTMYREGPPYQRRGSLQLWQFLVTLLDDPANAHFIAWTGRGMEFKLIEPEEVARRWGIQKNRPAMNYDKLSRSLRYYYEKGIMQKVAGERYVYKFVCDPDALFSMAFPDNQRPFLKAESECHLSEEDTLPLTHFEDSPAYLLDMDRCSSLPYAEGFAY
ELF4, sequence (Q99607 whole entry): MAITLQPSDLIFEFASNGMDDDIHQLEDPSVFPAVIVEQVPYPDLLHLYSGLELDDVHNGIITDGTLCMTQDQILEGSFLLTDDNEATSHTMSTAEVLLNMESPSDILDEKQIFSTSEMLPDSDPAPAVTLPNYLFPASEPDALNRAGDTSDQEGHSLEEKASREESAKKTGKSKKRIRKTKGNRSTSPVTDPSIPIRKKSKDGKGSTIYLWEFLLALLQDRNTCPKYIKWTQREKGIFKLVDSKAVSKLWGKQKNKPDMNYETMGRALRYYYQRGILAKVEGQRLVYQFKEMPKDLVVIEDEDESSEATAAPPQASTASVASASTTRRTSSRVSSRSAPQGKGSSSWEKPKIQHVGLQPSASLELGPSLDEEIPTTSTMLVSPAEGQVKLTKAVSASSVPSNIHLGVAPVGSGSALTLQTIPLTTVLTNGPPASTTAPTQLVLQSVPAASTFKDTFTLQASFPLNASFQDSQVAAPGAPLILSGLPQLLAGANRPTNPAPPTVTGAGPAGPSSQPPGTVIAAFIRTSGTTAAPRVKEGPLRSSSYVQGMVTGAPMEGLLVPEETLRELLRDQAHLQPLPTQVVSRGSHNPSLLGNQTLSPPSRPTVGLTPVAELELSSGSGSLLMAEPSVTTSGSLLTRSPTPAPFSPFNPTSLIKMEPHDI
ETV6, sequence (P41212 whole entry): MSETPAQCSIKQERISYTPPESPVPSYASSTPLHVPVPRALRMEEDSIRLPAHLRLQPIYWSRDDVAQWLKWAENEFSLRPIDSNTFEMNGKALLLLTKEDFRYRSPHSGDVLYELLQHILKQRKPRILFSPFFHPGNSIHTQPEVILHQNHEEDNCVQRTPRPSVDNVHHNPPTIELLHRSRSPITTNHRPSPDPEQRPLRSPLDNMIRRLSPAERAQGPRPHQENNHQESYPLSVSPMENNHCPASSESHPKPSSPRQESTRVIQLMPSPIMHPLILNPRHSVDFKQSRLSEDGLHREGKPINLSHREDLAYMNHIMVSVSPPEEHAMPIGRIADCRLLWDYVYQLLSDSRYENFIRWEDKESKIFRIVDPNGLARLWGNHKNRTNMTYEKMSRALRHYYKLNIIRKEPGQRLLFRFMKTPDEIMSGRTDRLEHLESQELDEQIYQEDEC
CRX, sequence (O43186 whole entry): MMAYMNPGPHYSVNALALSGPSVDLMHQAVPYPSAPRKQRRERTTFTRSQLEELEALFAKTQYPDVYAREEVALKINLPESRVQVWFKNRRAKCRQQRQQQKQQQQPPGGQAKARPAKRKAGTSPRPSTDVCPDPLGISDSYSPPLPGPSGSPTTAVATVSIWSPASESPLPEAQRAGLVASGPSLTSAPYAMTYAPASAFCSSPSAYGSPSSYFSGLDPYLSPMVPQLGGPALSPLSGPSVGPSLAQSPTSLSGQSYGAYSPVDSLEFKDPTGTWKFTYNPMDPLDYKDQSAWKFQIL

Sequence: TGTTGA
- binding signal (FEV): 1.07 fold enrichment (6-mer frequency, TF over GST control)
- binding signal (ETV5): 1.07 fold enrichment (6-mer frequency, TF over GST control)
- binding signal (SPIC): 1.15 fold enrichment (6-mer frequency, TF over GST control)
- binding signal (ELF4): 1.1 fold enrichment (6-mer frequency, TF over GST control)
- binding signal (ELK4): 1.16 fold enrichment (6-mer frequency, TF over GST control)
- binding signal (ETV2): 1.12 fold enrichment (6-mer frequency, TF over GST control)
- binding signal (ELF3): 1.09 fold enrichment (6-mer frequency, TF over GST control)
- binding signal (CRX): 1.02 fold enrichment (6-mer frequency, TF over GST control)
- binding signal (ETV1): 1.07 fold enrichment (6-mer frequency, TF over GST control)
- binding signal (ERF): 1.13 fold enrichment (6-mer frequency, TF over GST control)
- binding signal (ETV3L): 1.17 fold enrichment (6-mer frequency, TF over GST control)
- binding signal (ETS2): 1.11 fold enrichment (6-mer frequency, TF over GST control)
- binding signal (SPDEF): 1.23 fold enrichment (6-mer frequency, TF over GST control)
- binding signal (ETV7): 1.18 fold enrichment (6-mer frequency, TF over GST control)
- binding signal (ELF5): 1.08 fold enrichment (6-mer frequency, TF over GST control)
- binding signal (ETV3): 1.11 fold enrichment (6-mer frequency, TF over GST control)
- binding signal (ETV6): 1.01 fold enrichment (6-mer frequency, TF over GST control)
